# PubChem BioAssay AID2314 (National Center for Advancing Translational Sciences (NCATS), 2010)
# About 37,000 (12%) of roughly 300,000 compounds were called active. Cut-off read from the data, not from the text of the source: active = max response mostly above about 13% (no sharp cut-off); inactive = mostly below about 14%. The sample as a whole holds a higher share of actives than the screen did.
# Experiment: Cycloheximide Counterscreen for Small Molecule Inhibitors of Shiga Toxin; note: read at 38.3 µM for the half of the compounds with a filed dose; 0% is about no effect
# Settings: cell reporter, cycloheximide protein synthesis inhibition counterscreen; active compounds read high
row,Structure (SMILES),max response
1,CC1(C)CC(N2CCN(C(c3ccccc3)c3ccccc3)CC2)=CC(=[N+]2CCCCC2)C1,-1.68% (inactive)
2,CCCN1C(=O)C(Cc2nc3ccccc3c(=O)n2-c2ccccc2)c2cc(C)ccc21 (configuration not stated),-6.23% (inactive)
3,COC(=O)c1cc(C)sc1NC(=O)CC1Nc2ccccc2NC1=O (configuration not stated),22.8% (active)
4,CCOc1ccccc1N1CN(Cc2ccccc2)CNC1=S,-1.15% (inactive)
5,Cc1ccc(-c2nn(-c3ccccc3)cc2/C=C2\SC(=S)N(CCCCCC(=O)O)C2=O)o1,1.36% (inactive)
6,COC(=O)C1=C(C)NC2=C(C(=O)c3ccccc32)C1c1ccc(-c2ccc(C(=O)O)cc2)o1 (configuration not stated),28.7% (active)
7,CCCc1cc(=O)oc2c(C)c(OCC(=O)Nc3ccccn3)ccc12,32.5% (active)
8,COc1cccc(C(=O)Nc2ccc(N3CCN(C(=O)c4ccco4)CC3)cc2)c1,-5.64% (inactive)
9,C=CCOC(=O)C1=C[C@@H](c2ccccc2)C[C@@H](OCc2ccc(CO)cc2)O1,8.03% (inactive)
10,COCCCn1c(SCC(=O)NC2CCCC2)nnc1-c1ccccc1,-2.3% (inactive)
11,Cc1ccc(N2CCN(C(=O)c3cccs3)CC2)c(C)c1,1.82% (inactive)
12,COc1ccc(C)cc1NC(=S)N1CCOCC1,-2.32% (inactive)
13,COc1ccc(NC(=O)COc2ccc(C(=O)c3ccc(F)cc3)cc2)cc1S(N)(=O)=O,-1.97% (inactive)
14,O=C(Nc1ccc(F)cc1)C(=O)c1cn(CC(=O)N2CCOCC2)c2ccccc12,-0.871% (inactive)
15,Cc1ccc(OS(=O)(=O)c2ccc(-c3csc(C)n3)s2)c(C)c1,1.06% (inactive)
16,C/C(=C\C(=O)c1cccnc1)Nc1ccc(C)c(C)c1,29% (active)
17,CCOC(=O)NNC(=O)c1ccc(Cl)cc1,6.53% (inactive)
18,Cc1ccc(OC(=O)c2cc3ccccc3o2)cc1,13.6% (inactive)
19,COc1ccc(CCNC(=O)c2ccccc2-c2ccccc2C(=O)O)cc1OC,-3.5% (inactive)
20,CS(=O)(=O)N1CCN(C(=O)CSc2ccccc2)CC1,-1.13% (inactive)
21,Cc1ccc(-c2nc3ccccc3[nH]2)cc1N,34.2% (inactive)
22,Cc1ccc(NC(=O)c2cc(-c3ccccc3O)n[nH]2)cc1C,12% (inactive)
23,Cn1c(NC(=O)c2ccccc2)nc2ccccc21,25.8% (active)

row,Structure (SMILES),max response
1,CC(=N\NC(=O)c1cc(Br)ccc1O)/C(=N/O)C(=O)Nc1ccccc1,23.2% (active)
2,O=C(CCc1nc2ccccc2c(=O)[nH]1)OCC(=O)c1cccc(Cl)c1,-1.24% (inactive)
3,O=c1cc(-c2ccc(O)cc2)oc2c(-c3cc(-c4cc(=O)c5c(O)cc(O)cc5o4)ccc3O)c(O)ccc12,-11.1% (inactive)
4,O=C(CN1CCN(c2nc(-c3ccccc3)cs2)CC1)NCc1ccc2c(c1)OCO2,-2.7% (inactive)
5,CC(=O)Nc1ccc(S(=O)(=O)Oc2ccc(Br)cc2C(=S)N2CCOCC2)cc1,-3.27% (inactive)
6,O=C(Nc1ccc(Br)cc1)c1cc(S(=O)(=O)Nc2ccccn2)ccc1Cl,0.597% (inactive)
7,CC(=O)Oc1cccc(N2C(=O)CC(Nc3ccc(N4CCOCC4)cc3)C2=O)c1 (configuration not stated),49% (active)
8,COc1cccc(CNc2nc3nc4c(c(=O)n3[nH]2)CCC4)c1,-3.21% (inactive)
9,CCCNC(=O)c1cnc(-c2ccccc2)nc1-c1ccccc1,-6.13% (inactive)
10,COc1ccc(S(=O)(=O)NC(C)C(=O)Nc2cccc([N+](=O)[O-])c2)cc1 (configuration not stated),5.76% (inactive)
11,O=C(NC1CCCC1)c1ccc(Br)s1,19.5% (active)
12,O=C(NCc1ccc2c(c1)OCO2)c1cc2c(s1)CS(=O)(=O)C2,-5.16% (inactive)
13,CCN1C(=O)C(C(=O)NC(C)c2ccccc2)C2CC1(C)Oc1ccccc12 (configuration not stated),-6.07% (inactive)
14,CCOC(=O)c1cnc2ccc(F)cc2c1Nc1ccc2c(c1)OCCO2,32.3% (active)
15,CC(C)C[C@@H](CO)N1CCN(Cc2ccc(O)cc2)CCC1=O,-1.97% (inactive)
16,O=[N+]([O-])c1cc(C(F)(F)F)ccc1NN=C1CCCC1,-3.4% (inactive)
17,CCCOc1ccc(C(=O)NCCc2ccccc2)cc1,27% (active)
18,O=S(=O)(c1ccccc1)N(Cc1cccc(F)c1)c1ccccc1,-0.496% (inactive)
19,Cc1cc(N/C=C\C(=O)c2ccc(Cl)c(Cl)c2)no1,11.9% (active)
20,COc1ccccc1-n1c(O)c(C=NC2CC2)c(=O)[nH]c1=O,-4.22% (inactive)
21,CCc1ccc(NC(=O)N2CCc3ccccc3C2)cc1,49.7% (active)
22,CC1=C[C@H]2Cc3cc(C)cc(C)c3S(=O)(=O)[C@@H]2C=C1,-2.12% (inactive)
23,CCn1c(=O)c(C(=O)NCc2ccc3c(c2)OCO3)c(O)c2ccccc21,-2.8% (inactive)

row,Structure (SMILES),max response
1,Cc1cc(C)cc(C(=O)N(CCc2ccccc2)C2=CC3CCC(C2)N3C)c1 (configuration not stated),3.92% (inactive)
2,O=C(CN1C(=O)S/C(=C\c2ccccc2Cl)C1=O)NC1C=CS(=O)(=O)C1 (configuration not stated),1% (inactive)
3,CC(=O)Nc1ccc(NC(=O)CN2C(=O)COc3ccc(S(=O)(=O)N4CCCCC4)cc32)cc1,-11.2% (inactive)
4,N#Cc1cccc(NC(=O)COC(=O)c2ccccc2C(=O)c2ccc(Cl)c([N+](=O)[O-])c2)c1,3.74% (inactive)
5,CCOc1ccc(N/C(N)=N/c2nc(C)c(C)c(=O)[nH]2)cc1,0.863% (inactive)
6,CN(C)c1ccc(C(=S)N2CCN(C(=S)Nc3ccc(Cl)cc3)CC2)cc1,-2.08% (inactive)
7,Cc1onc(C(=O)NCc2ccc(F)cc2)c1[N+](=O)[O-],4.59% (inactive)
8,CCc1ccc(/C=N/NC(=O)c2nnn(-c3nonc3N)c2CN2CCc3ccccc32)cc1,1.36% (inactive)
9,CCOC(=O)N/N=C/c1cn(Cc2ccccc2Cl)c2ccccc12,4.93% (inactive)
10,COc1ccc(-c2noc(-c3cccc(OC)c3OC)n2)cc1OC,36% (active)
11,Cc1ccc2nc(SCC(=O)NC3CCCC3)[nH]c2c1,-3.78% (inactive)
12,O=C(CN1CCC(NC(=O)Nc2ccccc2)CC1)Nc1cccc([N+](=O)[O-])c1,-2.36% (inactive)
13,Cc1cc([N+](=O)[O-])c(-c2ccc(/C=N/n3cnnc3)o2)cc1Cl,15.8% (inactive)
14,CCc1nnc(NC(=O)/C=C/c2ccc(C)o2)s1,21.2% (active)
15,CNC(=O)[C@]1(C(F)(F)F)C[C@H](CCc2ccccc2)CCCO1,3.47% (inactive)
16,COc1cc(C)c(C)cc1S(=O)(=O)N1CCCc2ccccc21,17.6% (active)
17,COc1ccc(C)cc1N(C(=O)Cn1nnc(-c2ccc(C)o2)n1)C(C(=O)NC1CCCC1)c1ccncc1 (configuration not stated),-6.77% (inactive)
18,CCOC(=O)C1CCCN(Cc2nc(N)nc(Nc3ccc(C)cc3)n2)C1 (configuration not stated),0.836% (inactive)
19,CCCc1nc2scc(-c3ccc(C)cc3)c2c(=O)n1N,25.8% (inactive)
20,CC1(C(=O)NCCc2c[nH]c3ccccc23)C=CC2(CCCCC2)N1C(=O)c1ccccc1 (configuration not stated),17.5% (inactive)
21,COc1ccc(C(=O)n2nc(C)c(Br)c2C)cc1OC,-2.74% (inactive)
